Measured values published in PubChem BioAssay.
“And” between values parts separate entries of the source, which are not always exact repeats. Equal values may be shown once. The source made the active and inactive calls. Cut-off read from the data, not from the text of the source, unless noted: active = inhibition above about 80%; inactive = the rest.

Columns and labels:
[1] = target: NAD(+) hydrolase SARM1 (Homo sapiens) (UniProt Q6SZW1); assay: blocking NAD cleavage by SARM1 SAM-TIR – cell lysate, NAD-Glo luminescence (AID 1508614;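 active = compound whose remaining NAD level is above about 45 nM, limit read from the data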;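 note: higher remaining NAD means stronger inhibition of SARM1 NADase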); conditions: SAM-TIR HEK293T lysate NADase, at 1 µM, stronger effect = higher value
Sequence of NAD(+) hydrolase SARM1 (Homo sapiens) (Q6SZW1 whole entry, looked up, the tested form may be a part): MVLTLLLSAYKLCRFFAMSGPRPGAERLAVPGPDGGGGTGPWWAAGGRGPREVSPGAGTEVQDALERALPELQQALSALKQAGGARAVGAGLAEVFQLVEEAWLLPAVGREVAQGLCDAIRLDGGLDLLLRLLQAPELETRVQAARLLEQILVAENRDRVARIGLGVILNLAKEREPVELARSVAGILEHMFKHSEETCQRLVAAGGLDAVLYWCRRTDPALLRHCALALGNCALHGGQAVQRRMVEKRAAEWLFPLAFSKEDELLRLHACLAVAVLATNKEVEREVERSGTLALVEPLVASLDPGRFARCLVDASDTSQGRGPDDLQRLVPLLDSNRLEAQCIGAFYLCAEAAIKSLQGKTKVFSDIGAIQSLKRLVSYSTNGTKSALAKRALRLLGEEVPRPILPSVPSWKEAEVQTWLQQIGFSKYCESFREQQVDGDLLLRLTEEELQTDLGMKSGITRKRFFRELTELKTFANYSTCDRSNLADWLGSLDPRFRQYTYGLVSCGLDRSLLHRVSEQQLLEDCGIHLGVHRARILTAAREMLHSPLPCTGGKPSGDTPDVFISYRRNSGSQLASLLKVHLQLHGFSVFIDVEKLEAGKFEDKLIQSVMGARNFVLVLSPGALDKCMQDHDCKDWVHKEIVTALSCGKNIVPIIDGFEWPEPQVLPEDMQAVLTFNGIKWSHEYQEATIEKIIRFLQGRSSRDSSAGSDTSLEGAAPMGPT

[2] = target: Mitogen-activated protein kinase 7 (Homo sapiens) (UniProt Q13164); assay: Gal4-ERK5 driven luciferase induction – cell-based, HTS, primary screen (AID 1508626;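 active = luciferase signal above three times the same-plate solvent-only control wells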;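 note: luciferase driven by Gal4-ERK5 fusion binding five Gal4 sites before minimal TATA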); conditions: HeLa Gal4-ERK5 transactivation, 18 h, at 5 µM, stronger effect = higher value
Sequence of Mitogen-activated protein kinase 7 (Homo sapiens) (Q13164 whole entry, looked up, the tested form may be a part): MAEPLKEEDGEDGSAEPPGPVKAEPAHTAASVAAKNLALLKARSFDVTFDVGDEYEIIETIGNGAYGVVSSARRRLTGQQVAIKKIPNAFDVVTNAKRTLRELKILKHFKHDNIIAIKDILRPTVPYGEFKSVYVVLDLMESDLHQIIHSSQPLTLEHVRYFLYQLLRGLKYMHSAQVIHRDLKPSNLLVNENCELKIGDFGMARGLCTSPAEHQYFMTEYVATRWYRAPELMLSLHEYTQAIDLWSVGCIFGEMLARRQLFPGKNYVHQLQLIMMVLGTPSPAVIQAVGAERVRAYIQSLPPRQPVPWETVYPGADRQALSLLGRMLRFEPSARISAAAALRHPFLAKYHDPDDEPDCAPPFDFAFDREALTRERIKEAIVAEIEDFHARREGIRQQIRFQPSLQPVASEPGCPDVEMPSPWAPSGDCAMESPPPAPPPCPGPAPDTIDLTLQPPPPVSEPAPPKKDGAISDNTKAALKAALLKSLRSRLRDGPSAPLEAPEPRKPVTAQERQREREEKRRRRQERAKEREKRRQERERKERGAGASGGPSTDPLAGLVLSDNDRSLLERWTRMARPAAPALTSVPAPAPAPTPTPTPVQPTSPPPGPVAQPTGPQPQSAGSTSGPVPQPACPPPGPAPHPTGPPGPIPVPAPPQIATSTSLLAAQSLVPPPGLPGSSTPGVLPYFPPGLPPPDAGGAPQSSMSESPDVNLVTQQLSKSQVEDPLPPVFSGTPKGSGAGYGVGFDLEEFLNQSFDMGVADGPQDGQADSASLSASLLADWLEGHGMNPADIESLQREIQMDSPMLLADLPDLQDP

[3] = growth inhibition, single agent or in combination, cell-based, chromothripsis tumors, cisplatin or BGB combos (AID 1671449); conditions: LFS_MB_P medulloblastoma cells;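 note: cells exposed for 96 hours; 0% = vehicle DMSO and 100% = killing by high DMSO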
[4] = growth inhibition, single agent and combos, cell-based, chromothripsis tumors, cisplatin or BGB combos (AID 1671450); conditions: HDN33 neuroblastoma cells, stronger effect = higher value;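 note: cells exposed to compound for four days; 0% = vehicle DMSO and 100% = cell killing by high DMSO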
[5] = growth inhibition, single agents and combos, ICB984, cell-based, cisplatin or BGB combos, synergistic combos for chromothripsis tumors (AID 1671451; call rule not given here;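 note: cells exposed for 96 hours before readout; 0% = vehicle DMSO and 100% = killing by high DMSO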); conditions: ICB984 medulloblastoma cells, drug combinations, stronger effect = higher value
[6] = growth inhibition, single agents and combos, LFS_MB_1R, cell-based, cisplatin or BGB combos, synergistic combos for chromothripsis tumors (AID 1671452); conditions: LFS_MB_1R medulloblastoma cells, stronger effect = higher value;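 note: cells exposed for 96 hours before readout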
[7] = growth inhibition, single agents and combos, HTB85, cell-based, BGB or cisplatin IC20 combos, synergistic combos for chromothripsis tumors (AID 1671453); conditions: HTB85 osteosarcoma cells, drug combinations, stronger effect = higher value;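 note: cells exposed for 96 hours before readout; 0% = vehicle DMSO and 100% = high DMSO killing control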
[8] = growth inhibition, single agents and combos, CRL2098, cell-based, BGB or cisplatin IC20 combos, synergistic combos for chromothripsis tumors (AID 1671454); conditions: CRL2098 osteosarcoma cells, drug combinations, stronger effect = higher value;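 note: cells exposed for 96 h before readout; 0% = vehicle DMSO and 100% = killing by high DMSO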
[9] = growth inhibition, single agents and combos, HD-MB03, cell-based, BGB or cisplatin IC20 combos, synergistic combos for chromothripsis tumors (AID 1671455; in the data active = inhibition above about 83%;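 note: 0% = vehicle DMSO and 100% = high DMSO as cytotoxic control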); conditions: HD-MB03 medulloblastoma cells, stronger effect = higher value
[10] = growth inhibition, single agents and combos, UWB1.289, cell-based, BGB or cisplatin combos, synergistic combos for chromothripsis tumors (AID 1671456); conditions: UWB1.289 ovarian carcinoma cells, stronger effect = higher value;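 note: cells exposed to compound for four days; 0% = vehicle DMSO and 100% = killing by high DMSO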
[11] = growth inhibition, single agents and combos, LFS_MB_2R, cell-based, cisplatin combos, synergistic combos for chromothripsis tumors (AID 1671457); conditions: LFS_MB_2R medulloblastoma cells, stronger effect = higher value;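 note: cells exposed to compound for four days before readout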
[12] = growth inhibition, MDA-MB-436, cell-based, BGB or cisplatin combos, synergistic combos for chromothripsis tumors (AID 1671458; call rule not given here;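 note: cells exposed for 96 hours; 0% = vehicle DMSO and 100% = killing by high DMSO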); conditions: MDA-MB-436 breast carcinoma growth inhibition, drug combinations, stronger effect = higher value
[13] = UWB1.289_BRCA1 ovarian cancer growth, cell-based, BGB or cisplatin combinations (AID 1671459); conditions: UWB1.289 BRCA1 ovarian carcinoma, drug combinations, stronger effect = higher value
[14] = drug combination toxicity in non-malignant astrocytes – cell-based, BGB or cisplatin IC20 combos, cytotoxicity control for chromothriptic childhood tumor combination screen (AID 1671460); conditions: Human astrocytes, viability inhibition, drug combinations, at 0.5 µM, stronger effect = higher value;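 note: cells exposed to compounds for 96 hours before viability readout; 0% = vehicle and 100% = killing control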
[15] = BT084 cell growth, single and combined drugs, ICGC_MB145, cisplatin and BGB IC40 combos (AID 1671461); conditions: BT084 medulloblastoma cells, drug combinations, stronger effect = higher value;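 note: cells exposed to drugs for 96 hours; 0% = vehicle DMSO and 100% = high DMSO full killing control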
[16] = RCMB18 cell growth, single agent and combined, cisplatin and BGB IC40 combos (AID 1671462); conditions: RCMB18 medulloblastoma cells, stronger effect = higher value;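 note: cells exposed to compound for four days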
[17] = CRL1545 cell growth, single agent and combined, cisplatin and BGB IC20 combos (AID 1671464); conditions: CRL1545 osteosarcoma cells, stronger effect = higher value;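 note: cells exposed to compound for 96 hours before readout; 0% = vehicle DMSO and 100% = high DMSO killing control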
[18] = galactose survival enhancers in mitochondrial complex I cybrids – cell-based, galactose medium, ATP luminescence, primary screen (AID 1645843;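 active = z-score of at least 1.8 in each of two replicates, scored against plate mean and spread of sample wells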;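 note: positive z means more ATP and so rescue of galactose-driven cybrid death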); conditions: complex I mutant cybrid cells, 72 h, stronger effect = higher value
[19] = measured here: combination with BGB IC40, at 0.05 µM
[20] = measured here: with BGB IC20 combination, at 0.5 µM
[21] = measured here: with cisplatin IC20 combination, at 0.5 µM
[22] = measured here: combination with cisplatin, at 0.5 µM
[23] = measured here: combination with cisplatin, at 5 µM

## CC1CCc2cc(F)cc3c(=O)c(C(=O)O)cn1c23 (stereo unspecified)
[1]
  remaining NAD: 10 nM (inactive)
[2]
  luciferase signal: 60 AU (inactive)
[3]; at 0.5 µM, stronger effect = higher value
  inhibition: 39.2% (inactive) and -31.9% (inactive)
[3]; measured here: combination with BGB IC20, at 0.005 µM
  inhibition: -29.5% and 27.9%
[3]; measured here: combination with BGB IC40, at 0.005 µM
  inhibition: -17.3% and 13.7%
[3]; [19]
  inhibition: -16.4% and 38.8%
[3]; measured here: combination with cisplatin, at 0.5 µM, stronger effect = higher value
  inhibition: 98.2% and -27%
[3]; measured here: combination with cisplatin, at 5 µM, stronger effect = higher value
  inhibition: -36.8% and -23.2%
[4]; BGB combo, at 5 µM
  inhibition: -3.97% and 10%
[4]; at 0.5 µM
  inhibition: 3.55% (inactive) and 8.84% (inactive)
[4]; cisplatin combo, at 5 µM
  inhibition: 2.48% and 8.76%
[4]; [20]
  inhibition: 18.5% and 19.1%
[4]; [21]
  inhibition: -0.119% and -5.91%
[4]; single agent, at 5 µM
  inhibition: 0.699% and -7.13%
[5]; BGB IC20 combo, at 0.005 µM
  inhibition: -7.37% and -18.9%
[5]; BGB IC40 combo, at 0.005 µM
  inhibition: -12.9% and -43.9%
[5]; BGB IC40 combo, at 0.05 µM
  inhibition: -20% and -12.5%
[5]; at 0.5 µM
  inhibition: -19.2% (inactive) and -16.4% (inactive)
[5]; cisplatin combo, at 0.05 µM
  inhibition: -20% and -16.9%
[5]; cisplatin combo, at 0.5 µM
  inhibition: -31% and -15.5%
[5]; cisplatin combo, at 5 µM
  inhibition: -18.9% and -31.7%
[5]; measured here: 5 uM single agent, at 5 µM
  inhibition: -15.3% and -14.5%
[6]; at 0.5 µM
  inhibition: -3.56% (inactive) and 7.41% (inactive)
[6]; [19]
  inhibition: -7.45% and -3.94%
[6]; [22]
  inhibition: 23.1% and 16.6%
[6]; [23]
  inhibition: 7.04% and -25.3%
[7]; at 0.5 µM
  inhibition: -21.3% (inactive) and 5.14% (inactive)
[7]; measured here: with BGB IC20, at 0.5 µM
  inhibition: -53.3% and -0.618%
[7]; measured here: with BGB IC20, at 5 µM
  inhibition: -33.8% and -1.4%
[7]; measured here: with cisplatin IC20, at 0.5 µM
  inhibition: -16.2% and -0.916%
[7]; measured here: with cisplatin IC20, at 5 µM
  inhibition: -23.6% and -6.11%
[7]; single agent, at 5 µM
  inhibition: -1.52% and 15.2%
[8]; at 0.5 µM
  inhibition: -7.35% (inactive) and -5.05% (inactive)
[8]; measured here: combination with BGB at IC20, at 0.5 µM
  inhibition: 15.7% and -0.776%
[8]; measured here: combination with cisplatin at IC20, at 0.5 µM
  inhibition: -17.1% and 17.1%
[9]; at 0.5 µM
  inhibition: -4.42% (inactive) and 1.31% (inactive)
[9]; measured here: combo with BGB at IC20, at 0.5 µM
  inhibition: -11.9% and -3.2%
[9]; measured here: combo with cisplatin at IC20, at 0.5 µM
  inhibition: 7.79% and 0.674%
[10]; at 0.5 µM
  inhibition: 2.76% (inactive) and 0.5% (inactive)
[10]; measured here: inhibition with BGB combination, at 0.05 µM
  inhibition: -16.2% and 1.75%
[10]; measured here: inhibition with cisplatin combination, at 0.05 µM
  inhibition: -12.2% and 4%
[11]; at 0.5 µM
  inhibition: -19.5% (inactive) and -4.64% (inactive)
[11]; [22]
  inhibition: -15.1% and -2.74%
[11]; [23]
  inhibition: -12% and -9.68%
[12]; at 0.5 µM
  inhibition: -12.1% (inactive) and -0.02% (inactive)
[12]; measured here: BGB combination, at 0.5 µM
  inhibition: -17.3% and -1.89%
[12]; measured here: BGB combination, at 5 µM
  inhibition: -23.6% and -8.65%
[12]; measured here: cisplatin combination, at 0.5 µM
  inhibition: -18.1% and 1.92%
[12]; measured here: cisplatin combination, at 5 µM
  inhibition: -8.63% and -4.96%
[13]; BGB combination, concentration series, at 5 µM
  inhibition: 7.3% and -2.65%
[13]; at 0.5 µM
  inhibition: 0.71% (inactive) and -0.93% (inactive)
[13]; cisplatin combination, concentration series, at 5 µM
  inhibition: 1.53% and -5.02%
[14]
  inhibition: 7.24% (inactive) and 2.53% (inactive)
[14]; measured here: combo with BGB IC20
  inhibition: 6.98% and 4.66%
[14]; measured here: combo with cisplatin IC20
  inhibition: 1.25% and 9.82%
[15]; at 0.5 µM
  inhibition: -21.2% (inactive) and 2.68% (inactive)
[15]; cisplatin combination, at 0.5 µM
  inhibition: -37.8% and -1.29%
[15]; cisplatin combination, at 5 µM
  inhibition: -84.9% and -4.5%
[15]; measured here: BGB IC40 combination 0.05 uM, at 0.05 µM
  inhibition: 25.8% and 24.3%
[15]; single agent, at 5 µM
  inhibition: -17% and 4.9%
[16]; at 0.5 µM
  inhibition: -15.1% (inactive) and 7.22% (inactive)
[16]; cisplatin combo, at 5 µM
  inhibition: -26.9% and 25%
[16]; measured here: BGB IC40 combination, at 0.05 µM
  inhibition: -11.2% and -0.956%
[16]; [22]
  inhibition: -23.8% and 30.6%
[16]; single agent, at 5 µM
  inhibition: -29.1% and -22.6%
[17]; at 0.5 µM
  inhibition: -14.4% (inactive) and -0.92% (inactive)
[17]; [20]
  inhibition: 1.08% and -21.3%
[17]; [21]
  inhibition: -22.2% and 9.24%
[17]; single agent, at 0.05 µM
  inhibition: 22.2% and 18.9%
[17]; single agent, at 5 µM
  inhibition: 6.9% and 9.8%

## C[C@H]1O[C@@H](n2cc(F)c(=O)[nH]c2=O)[C@H](O)[C@@H]1O
[1]
  remaining NAD: 10 nM (inactive)
[18]
  z-score: 0.64 (inactive) and -0.08 (inactive)

## CCCOc1ccccc1-c1nc2n[nH]nc2c(=O)[nH]1
[1]
  remaining NAD: 10 nM (inactive)
[18]
  z-score: 0.78 (inactive) and -0.305 (inactive) and 1.09 (inactive)

## CC[C@@]1(O)C(=O)OCc2c1cc1n(c2=O)Cc2cc3c(CN(C)C)c(O)ccc3nc2-1
[1]
  remaining NAD: 10 nM (inactive)
[18]
  z-score: -1.13 (inactive) and -1.87 (inactive) and -2.38 (inactive)
